The nature of test [1]: compound effects on lung adenocarcinoma cell viability – A549, calcein-AM fluorescence, 48 h, basal, profiling panel (AID 1162). Also: test concentration not given here. Particulars: higher = more signal.
The nature of test [2]: compound effects on differentiated 3T3-L1 adipocyte viability – cell-based, 3T3-L1 adipocytes, calcein-AM fluorescence, 48 h, basal, profiling panel (AID 1163). Also: test concentration not given here. Particulars: 3T3-L1 adipocytes viability, higher = more signal.
A short description of test [3]: compound effects on hepatocellular carcinoma cell viability – HepG2, calcein-AM fluorescence, 48 h, basal, profiling panel (AID 1164). Also: test concentration not given here. Particulars: higher = more signal.
Test [4] can be described thus: compound effects on multiple myeloma cell viability – MM1S, calcein-AM fluorescence, 48 h, basal, profiling panel (AID 1165).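 Also: viability of MM1S multiple myeloma cells under basal unstimulated conditions; test concentration not given here.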 Particulars: higher = more signal.
The nature of test [5]: calcein-AM signal in unstimulated myeloma cells – cell-based, calcein-AM fluorescence, 48 h, PK04 Diversity Set, profiling panel (AID 1166).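 Also: cells grown under basal conditions without added stimulus; test concentration not given here.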 Particulars: RPMI8226 myeloma viability, higher = more signal.
A short description of test [6]: JC-1 mitochondrial signal, unstimulated HepG2 cells – cell-based, JC-1 fluorescence, 24 h, 100 nL compound, profiling panel (AID 1167). Also: test concentration not given here. Particulars: HepG2 mitochondrial potential, higher = more signal.
The nature of test [7]: JC-1 mitochondrial signal, unstimulated adipocytes – cell-based, JC-1 fluorescence, 3T3-L1 adipocytes, 24 h, 100 nL compound, profiling panel (AID 1168). Also: test concentration not given here. Particulars: JC-1 mitochondrial fluorescence, higher = more signal, called active from +8 up or from −8 down.
Test [8] in a line: JC-1 mitochondrial signal, unstimulated myeloma cells – cell-based, JC-1 fluorescence, RPMI8226, 24 h, 100 nL compound, profiling panel (AID 1169). Also: test concentration not given here. Particulars: JC-1 mitochondrial potential fluorescence, higher = more signal.
Test [9] in a line: JC-1 mitochondrial signal, unstimulated MM1S myeloma – cell-based, JC-1 fluorescence, 24 h, 100 nL compound, profiling panel (AID 1170). Also: test concentration not given here. Particulars: MM1S mitochondrial potential, higher = more signal.
A short description of test [10]: resazurin metabolic signal in A549 cells – cell-based, resazurin fluorescence, 24 h, PK04 Diversity Set, profiling panel (AID 1171). Also: test concentration not given here. Particulars: A549 viability, higher = more signal, called active from +8 up or from −8 down.
Test [11] in a line: resazurin metabolic signal in HepG2 cells – cell-based, resazurin fluorescence, 24 h, PK04 Diversity Set, profiling panel (AID 1172). Also: test concentration not given here. Particulars: HepG2 viability, higher = more signal.
A short description of test [12]: budding yeast growth changes without added modifier – OD600, strain BY4716, 24 h, basal condition, primary screen (AID 1173). Particulars: S. cerevisiae BY4716 growth, OD600, 24 h; higher = more signal, called active from +8 up or from −8 down.
Test [13] in a line: viability profiling in MM1S myeloma cells – cell-based, resazurin fluorescence, basal, 24 h, PK04 Diversity Set, profiling panel (AID 1174). Also: test concentration not given here. Particulars: higher = more signal, called active from +8 up or from −8 down.
In test [14] the target is Dihydroorotate dehydrogenase (quinone), mitochondrial (Plasmodium falciparum (isolate 3D7)) (UniProt Q08210). As to the kind of experiment: inhibition of P. falciparum DHODH – biochemical, C-terminal His tag, absorbance 600 nm, primary screen (AID 1175).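 Also: recombinant parasite enzyme with a five histidine tag at its C terminus; test concentration not given here.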 Particulars: PfDHODH enzyme, DCIP absorbance 600 nm; higher = more signal, called active from +8 up or from −8 down.
Dihydroorotate dehydrogenase (quinone), mitochondrial (Plasmodium falciparum (isolate 3D7)), sequence (Q08210 whole entry, looked up): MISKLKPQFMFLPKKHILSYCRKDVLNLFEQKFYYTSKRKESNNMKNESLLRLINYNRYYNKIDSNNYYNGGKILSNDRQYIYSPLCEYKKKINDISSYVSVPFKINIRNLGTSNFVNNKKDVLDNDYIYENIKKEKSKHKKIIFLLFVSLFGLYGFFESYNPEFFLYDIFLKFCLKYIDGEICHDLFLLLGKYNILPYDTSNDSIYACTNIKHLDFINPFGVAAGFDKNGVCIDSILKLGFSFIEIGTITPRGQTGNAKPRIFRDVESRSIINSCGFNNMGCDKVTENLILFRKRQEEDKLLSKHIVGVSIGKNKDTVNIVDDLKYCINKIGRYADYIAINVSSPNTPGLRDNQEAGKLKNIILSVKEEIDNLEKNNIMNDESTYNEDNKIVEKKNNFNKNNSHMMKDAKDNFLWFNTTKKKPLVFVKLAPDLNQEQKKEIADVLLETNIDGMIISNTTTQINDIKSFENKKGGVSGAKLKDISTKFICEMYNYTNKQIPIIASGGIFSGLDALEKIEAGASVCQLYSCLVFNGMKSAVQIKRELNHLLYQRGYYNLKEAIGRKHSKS
Test [15] in a line: inhibition of PAO1 biofilm formation – strain PAO1, LB-PBS medium, absorbance 600 nm, primary screen (AID 1176). Also: test concentration not given here. Particulars: P. aeruginosa PAO1 growth/biofilm, A600, 12 h; higher = more signal.
Test [16] in a line: growth modulation of vineyard yeast isolate – strain RM11-1a, OD600, basal, 24 h, primary screen (AID 1177).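 Also: cultures grown under basal conditions with no added stressor; test concentration not given here.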 Particulars: S. cerevisiae RM11-1a growth, OD600, 24 h; higher = more signal, called active from +8 up or from −8 down.
Test [17] can be described thus: growth of efflux-deficient E. coli DRC39 – strain DRC39, OD650, 24 h, E. coli filamentation inducers, primary screen (AID 1178).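 Also: growth measured as culture turbidity by optical density at 650 nm; test concentration not given here.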 Particulars: E. coli DRC39 acrAB, higher = more signal, called active from +8 up or from −8 down.
Test [18] is described as follows: growth of efflux-deficient E. coli DRC39 – strain DRC39, OD650, 48 h, E. coli filamentation inducers, primary screen (AID 1179).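 Also: screen aims at cell division blockers that make cells filament.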 Particulars: E. coli DRC39 delta-acrAB growth, higher = more signal, called active from +8 up or from −8 down.
Test [19] in a line: viability profiling in RPMI8226 myeloma cells – cell-based, resazurin fluorescence, basal, 24 h, PK04 Diversity Set, profiling panel (AID 1180).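 Also: RPMI8826 multiple myeloma cell line at 5000 cells per well; test concentration not given here.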 Particulars: higher = more signal.
Test [20] deals with E3 ubiquitin-protein ligase XIAP (Homo sapiens) (UniProt P98170). As to the kind of experiment: small molecules binding XIAP protein – biophysical, small-molecule microarray, fluorescence 635 nm, primary screen (AID 1181).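 Also: score merges 667 nm emission and signal to noise over triplicate slides.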 Particulars: higher = more signal.
E3 ubiquitin-protein ligase XIAP (Homo sapiens), sequence (P98170 whole entry, looked up): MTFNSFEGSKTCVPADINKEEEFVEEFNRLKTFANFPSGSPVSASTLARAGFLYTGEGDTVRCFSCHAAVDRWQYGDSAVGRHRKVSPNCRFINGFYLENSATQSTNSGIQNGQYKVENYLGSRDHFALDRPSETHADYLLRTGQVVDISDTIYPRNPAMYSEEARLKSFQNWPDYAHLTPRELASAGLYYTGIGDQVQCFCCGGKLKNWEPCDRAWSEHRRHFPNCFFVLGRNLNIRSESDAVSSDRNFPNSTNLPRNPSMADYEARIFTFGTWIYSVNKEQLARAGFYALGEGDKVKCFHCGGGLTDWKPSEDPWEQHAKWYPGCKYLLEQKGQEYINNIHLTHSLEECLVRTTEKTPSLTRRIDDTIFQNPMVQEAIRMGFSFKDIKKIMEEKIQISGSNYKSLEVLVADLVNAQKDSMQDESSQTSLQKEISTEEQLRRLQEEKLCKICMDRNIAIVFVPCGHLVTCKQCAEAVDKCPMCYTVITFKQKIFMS

The source made the active and inactive calls. Unless noted, no rule for the calls is given here.

On to `CCOC(=O)C1=CC[C@@H](c2ccccc2)N(S(=O)(=O)C[Si](C)(C)C)[C@H]1c1ccccc1`, for which the z-score in [1] is -0.96; in test [2], 0.147; in test [3], 0.0425; in test [4] it was 0.0106; in [5] it was 0.242; in test [6], -1.37. The z-score was -0.479 (inactive) in [7]; -0.687 in test [8]; -0.667 in test [9]; 0.946 (inactive) in test [10]; 0.128 in [11]; 0.945 (inactive) in test [12]. The z-score in [13] is -0.013 (inactive); in test [15], 0.257 (inactive); in [16] it was -0.42 (inactive); in [17] it was -0.618 (inactive); in test [18], -1.59 (inactive); in [19], 0.343. Also, the composite z-score in test [14] was 0.407 (inactive); in [20] it was -0.125.
On to `COc1ccc([Si](C)(C)[C@H]2[C@H](CCO)O[C@@]3(C(=O)N(Cc4ccccc4)c4ccc(N(C=O)c5ccccc5)cc43)[C@@H]2C)cc1`, for which the z-score in test [1] is -0.108; in test [2], 0.288; in test [3], -3.3; in test [4], -0.622; in test [5], -2.82; in [6], 0.553. Moreover, the z-score in test [7] is -0.00912 (inactive); in test [8] it was -0.914; in test [9], -1.27; in test [10], -1.25 (inactive); in [11], 0.0056; in test [12] it was 1.53 (inactive). Also, the z-score in [13] is -2.24 (inactive); in [15], 2.58 (inactive); in test [16], 5.16 (inactive); in [17], 1.28 (inactive); in test [18], 0.733 (inactive); in test [19], -1.28. Moreover, the composite z-score is -0.363 (inactive) in test [14] and -0.0668 in test [20].
On to `C=CC[C@]1(C(=O)NCc2ccccc2)COC(c2ccc(OCCCO)cc2)=N1`, for which the z-score in [1] is -0.555; in test [2], 0.548; in test [3], -2.51; in test [4], -2.01; in [5], -0.953; in [6], -3.22. Further, the z-score was -0.436 (inactive) in test [7]; -0.4 in test [8]; -0.107 in test [9]; -0.256 (inactive) in test [10]; -0.137 in test [11]; -1.92 (inactive) in test [12]. For the same molecule, the z-score in test [13] was -1.4 (inactive); in test [15] it was -0.0025 (inactive); in test [16] it was 0.02 (inactive); in test [17] it was 0.729 (inactive); in test [18], -0.145 (inactive); in test [19], -0.874. For the same molecule, the composite z-score is -0.267 (inactive) in [14] and 0.001 in test [20].
Consider `O=C1C2C=CC(C(O)c3cccs3)N(Nc3ccccc3)C2C(=O)N1c1ccccc1` (stereo not given), for which the z-score is -0.125 in test [1]; 0.715 in test [2]; -0.379 in [3]; 0.473 in [4]; 0.502 in [5]; -1.72 in [6]. Moreover, the z-score in test [7] is 0.673 (inactive); in [8], -0.18; in [9], -0.542; in test [10], -0.919 (inactive); in test [11], -1.51; in [12], -3.05 (inactive). Besides, the z-score was -0.334 (inactive) in test [13]; 1.06 (inactive) in test [15]; -0.272 (inactive) in test [16]; 0.0187 (inactive) in [17]; -0.952 (inactive) in test [18]; -0.717 in test [19]. Moreover, the composite z-score was -0.116 (inactive) in test [14] and 0.0537 in test [20].
As for `CC(C)C[C@@H]1NC(=O)[C@@H]2C[C@H](C(=O)O)[C@H](c3ccc(O)cc3)N2C1=O`, the z-score is 0.704 in test [1]; 0.37 in test [2]; 0.285 in test [3]; -1.32 in test [4]; 0.126 in test [5]; 0.962 in [6]. Besides, the z-score is -0.773 (inactive) in test [7]; -0.49 in test [8]; 0.3 in test [9]; 1.64 (inactive) in [10]; -1.68 in test [11]; -0.568 (inactive) in test [12]. The z-score in test [13] was 1.18 (inactive); in [15] it was 0.407 (inactive); in test [16] it was -1.11 (inactive); in test [17], 2.14 (inactive); in test [18], 1.94 (inactive); in test [19] it was 1.16. Besides, the composite z-score is 0.372 (inactive) in test [14] and 0.254 in [20].
Turning to `COC(=O)[C@@H]1N=C(c2ccc(OCCCO)cc2)O[C@@H]1c1ccccc1CN=[N+]=[N-]`, the z-score was 0.432 in [1]; -0.446 in test [2]; -0.198 in [3]; -0.329 in [4]; -0.717 in [5]; -1.07 in [6]. The z-score in test [7] was 1.43 (inactive); in test [8], -0.16; in test [9] it was -0.741; in test [10], 1.07 (inactive); in test [11], 1.25; in test [12] it was -1.46 (inactive). Moreover, the z-score was 0.55 (inactive) in [13]; -0.636 (inactive) in test [15]; 0.657 (inactive) in test [16]; 0.0547 (inactive) in test [17]; 0.396 (inactive) in [18]; 0.11 in test [19]. Besides, the composite z-score in [14] was -0.487 (inactive); in [20], 0.279.
Take `O=c1cccc(-c2ccccc2C(F)(F)F)o1`: the z-score is -0.976 in test [1]; -0.0994 in [2]; 0.21 in test [3]; 0.634 in test [4]; -0.475 in test [5]; -0.72 in test [6]. The z-score in test [7] was 0.254 (inactive); in test [8], 0.835; in [9], -1.3; in test [10] it was -0.262 (inactive); in [11], -0.719; in test [12], -3.23 (inactive). In addition, the z-score was -0.256 (inactive) in test [13]; 0.698 (inactive) in test [15]; -0.432 (inactive) in [16]; -0.736 (inactive) in test [17]; -0.275 (inactive) in test [18]; -0.59 in [19]. Also, the composite z-score was -0.636 (inactive) in test [14] and 0.144 in test [20].
In the case of `O=C1OCCC=C[C@H]2OC34C=CCN(c5ccc(Cl)cc5)C(=O)[C@H]3N(CCO)C(=O)[C@@H]4C12` (stereo not given in full), the z-score in test [1] is -0.384; in [2], 0.0844; in [3], 0.0509; in test [4], 0.739; in [5], -0.165; in test [6], -0.28. In addition, the z-score in test [7] is 0.296 (inactive); in test [8], 0.0137; in [9] it was 1.29; in [10], 0.519 (inactive); in test [11], 0.545; in test [12] it was 0.204 (inactive). The z-score was 0.221 (inactive) in test [13]; -0.317 (inactive) in test [15]; 0.132 (inactive) in [16]; -0.947 (inactive) in test [17]; -1.04 (inactive) in test [18]; -0.202 in test [19]. The composite z-score is -1.45 (inactive) in test [14] and -0.31 in test [20].
For `C=C(COC)/C(=C/C[C@H](OC(=O)c1ccncc1)c1cccc(OCCO)c1)c1cnc2ccccc2c1`, the z-score in test [1] was -0.0119; in test [2] it was 0.222; in [3], 0.596; in [4] it was -2.77; in test [5], -0.0229; in [6], 0.327. Besides, the z-score in test [7] was -0.0487 (inactive); in test [8], 0.568; in [9], -0.704; in test [10] it was 0.251 (inactive); in test [11], 0.123; in [12], 0.14 (inactive). Further, the z-score was -1.24 (inactive) in [13]; 1.14 (inactive) in test [15]; -0.148 (inactive) in test [16]; -0.259 (inactive) in [17]; -0.199 (inactive) in [18]; -0.697 in [19]. For the same molecule, the composite z-score in test [14] was -5.24 (inactive); in test [20], -0.0156.

These data come from PubChem BioAssay.
